# PubChem BioAssay (NCATS)
# Inconclusive results are not listed. Entries that show only a call come without a potency. Activity calls are given as the source filed them. Calls come from the whole dose curve; as a rule, active = well fitted inhibition curve with a large enough effect; inconclusive = small, poorly fitted or top-dose-only effect; inactive = flat fitted curve, though single readings scatter.
# Molecular target: Ubiquitin carboxyl-terminal hydrolase 1 (Homo sapiens) (UniProt O94782)
# Experiment: Inhibitors of USP1/UAF1: Pilot qHTS (AID 504865); note: nearly all actives have a fitted effect of over 35% in size
# Details: purified USP1/UAF1, Ub-rhodamine cleavage fluorescence; series mostly up to 54.9 µM
# Text: Deubiquitinating enzymes (DUBs) are a class of enzymes that can cleave isopeptide bond formed between the C-terminal carboxylate of ubiquitin and a lysine side-chain amino group on the target protein. Among them, ubiquitin specific proteases (USPs) constitute the largest DUB family. Human USPs are emerging as promising targets for pharmacological intervention because of their connection to a number of human diseases, including prostate, colon and breast cancer (1, 2), pediatric acute lymphoblastic leukemia (3), and familial cylindromatosis (4). The advantage of inhibiting USPs lies in the potential specificity of therapeutic intervention that can lead to better efficacy and reduce nonspecific side effects.
# In a collaboration between the University of Delaware and the NIH Chemical Genomics Center, a high-throughput screen assay was developed to screen for USP1/UAF1 inhibitors. This miniaturized assay has a fluorescent read-out and is used to screen the NIH Molecular Libraries Small Molecule Repository (MLSMR) in order to identify a small molecule that inhibits USP1.
# NIH Chemical Genomics Center [NCGC]
# NIH Molecular Libraries Probe Centers Network [MLPCN]
# Assay Submitter (PI): Zhihao Zhuang, University of Delaware
# 1. Priolo, C., et al. (2006) The isopeptidase USP2a protects human prostate cancer from apoptosis. Cancer Res 66, 8625-8632
# 2. Popov, N., et al. (2007) The ubiquitin-specific protease USP28 is required for MYC stability. Nat Cell Biol 9, 765-774
# 3. De Pitta, C., et al. (2005) A leukemia-enriched cDNA microarray platform identifies new transcripts with relevance to the biology of pediatric acute lymphoblastic leukemia. Haematologica 90, 890-898
# 4. Kovalenko, A., et al. (2003) The tumour suppressor CYLD negatively regulates NF-kappaB signalling by deubiquitination. Nature 424, 801-805
# 3 microliters of reagents (buffer in columns 3 and 4 as negative control and 1nM USP1/UAF1 complex in columns 1, 2, and 5-48) are dispensed into Greiner black solid bottom 1536-well assay plates. Compounds are then transferred via Kalypsys pin tool equipped with 1536-pin array (10nl slotted pins, V&P Scientific, San Diego, CA). Following an incubation step of 15 min at room temperature, 1ul of Ub-Rho substrate (150nM final concentration) is added to initiate the reaction. The plates are immediately centrifuged at 1000 rpm for 15 seconds, and subsequently transferred to a ViewLux high-throughput CCD imager (PerkinElmer) wherein kinetic measurements of fluorescence are acquired using 480 nm excitation/540 nm emission filter set (6 reads every 60 seconds, see Table 1). All reagents are diluted in an assay buffer consisting of 50mM HEPES (pH 7.8), 0.5mM EDTA, 0.1 mg/ml BSA, 1mM TCEP, and 0.01% Tween-20.
# Potency is the fitted concentration of half-maximal effect.
# Ubiquitin carboxyl-terminal hydrolase 1 (Homo sapiens), sequence (O94782 whole entry, looked up): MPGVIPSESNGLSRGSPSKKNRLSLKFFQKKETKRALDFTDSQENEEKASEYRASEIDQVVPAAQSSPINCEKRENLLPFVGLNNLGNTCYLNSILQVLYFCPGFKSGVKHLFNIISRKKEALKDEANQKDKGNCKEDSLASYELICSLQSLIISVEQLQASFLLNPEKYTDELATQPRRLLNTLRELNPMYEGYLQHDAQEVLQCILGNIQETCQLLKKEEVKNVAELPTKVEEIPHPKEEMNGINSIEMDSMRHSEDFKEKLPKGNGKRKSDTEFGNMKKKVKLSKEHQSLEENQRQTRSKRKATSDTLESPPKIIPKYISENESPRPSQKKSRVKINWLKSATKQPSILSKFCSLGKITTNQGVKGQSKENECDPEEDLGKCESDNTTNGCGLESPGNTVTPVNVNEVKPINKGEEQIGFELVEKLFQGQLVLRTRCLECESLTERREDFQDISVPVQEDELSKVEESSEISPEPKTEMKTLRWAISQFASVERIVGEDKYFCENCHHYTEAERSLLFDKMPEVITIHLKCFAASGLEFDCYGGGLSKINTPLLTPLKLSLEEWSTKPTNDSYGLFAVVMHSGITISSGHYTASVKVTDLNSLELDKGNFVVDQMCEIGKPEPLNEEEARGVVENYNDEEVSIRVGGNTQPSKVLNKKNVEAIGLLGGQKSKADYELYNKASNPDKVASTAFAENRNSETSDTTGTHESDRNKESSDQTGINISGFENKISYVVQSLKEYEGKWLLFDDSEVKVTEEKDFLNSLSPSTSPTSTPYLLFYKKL
row,Compound,Potency
1,CC(C)NC[C@H](O)c1cc(O)cc(O)c1,inactive
2,COc1cccc(Cn2c(=O)c(-c3cc(F)cc(F)c3)nc3cnc(N4CCOCC4)nc32)c1,inactive
3,CN(C)c1ncc2nc(-c3cc(F)cc(F)c3)c(=O)n(C)c2n1,inactive
4,NC(=O)c1cc[n+](CC2=C(C(=O)O)N3C(=O)[C@@H](NC(=O)[C@H](c4ccccc4)S(=O)(=O)[O-])[C@@H]3SC2)cc1,inactive
5,COc1ccc(-n2c(=O)c(-c3cc(F)cc(F)c3)nc3cnc(N4CCOCC4)nc32)cc1,inactive
6,CS(=O)(=O)Nc1cccc(-c2ccc3ncnc(N4CCOCC4)c3c2)c1,inactive
7,CN(C)c1ncc2nc(-c3ccc(F)cc3)c(=O)n(-c3ccccc3)c2n1,inactive
8,CN(C)c1ccc(-c2ccc3ncnc(N(C)Cc4ccco4)c3c2)cc1,inactive
9,CN(C)C(=O)c1ccc(-c2cncnc2NCc2cccs2)cc1,inactive
10,COc1cccc(Cn2c(=O)c(-c3cn(C)c4ccccc34)nc3cncnc32)c1,inactive
11,Cc1cc(OC(=O)c2c(C)cc(O)cc2O)cc(O)c1C(=O)O,inactive
12,COc1ccc(CNc2ncnc3ccc(-c4c(C)noc4C)cc23)c(OC)c1,inactive
13,CN(C)c1ncc2nc(-c3ccccc3)c(=O)n(CCc3ccccc3)c2n1,inactive
14,Cn1c(=O)c(-c2ccc(F)c(F)c2)nc2cncnc21,inactive
15,CN1C(CC(=O)c2ccccc2)CCCC1CC(O)c1ccccc1 (stereo not given),inactive
16,CS(=O)(=O)Nc1cccc(-c2cc(NCc3cccs3)ncn2)c1,inactive
17,Cn1cc(-c2nc3cnc(Oc4cccc(Cl)c4)nc3n(C3CC3)c2=O)c2ccccc21,inactive
18,Cc1nc2cnc(N3CCN(C)CC3)nc2n(C2CC2)c1=O,inactive
19,Cc1nc2cnc(N3CCN(C)CC3)nc2n(C[C@H]2CCCO2)c1=O,inactive
20,CCNc1ncc2nc(C)c(=O)n(CCOC)c2n1,inactive

row,Compound,Potency
1,c1csc(CNc2ncncc2-c2ccoc2)c1,inactive
2,C[C@]12CCC3c4ccc(O)cc4CCC3[C@@H]1CCC2=O (stereo not given in full),inactive
3,FC(F)(F)c1ccccc1-c1nccc(NCc2ccccc2)n1,6.31 µM (active)
4,Cc1ccccc1-c1cncnc1N1CCN(C)CC1,inactive
5,CN(Cc1ccco1)c1ncncc1-c1ccccc1C(F)(F)F,inactive
6,COCCn1c(=O)c(-c2cccc(Cl)c2)nc2cncnc21,inactive
7,COc1ccccc1CNc1nc(-c2ccccc2CN(C)C)nc2ccccc12,inactive
8,CCN(CC)CCC[C@H](C)Nc1c2ccc(Cl)cc2nc2ccc(OC)cc12,31.6 µM (active)
9,CN1CCN(c2ncnc3ccc(-c4cccc(NS(C)(=O)=O)c4)cc23)CC1,inactive
10,COc1ncc2nc(-c3cn(C)c4ccccc34)c(=O)n(-c3ccccc3)c2n1,inactive
11,COc1ccccc1CNc1ncncc1-c1ccccc1CN(C)C,inactive
12,CN1CCN(c2ncc3nc(-c4cccs4)c(=O)n(Cc4ccc(F)cc4)c3n2)CC1,inactive
13,CS(=O)(=O)Nc1cccc(-c2cncnc2NCc2cccnc2)c1,inactive
14,O=c1c(-c2cc(F)cc(F)c2)nc2cnc(N3CCOCC3)nc2n1Cc1ccc(F)cc1,inactive
15,COc1cccc(-c2ccc3ncnc(N4CCOCC4)c3c2)c1,inactive
16,CN1CCN(c2ccnc(-c3ccc(N(C)C)cc3)n2)CC1,inactive
17,C=CC(C1=CC(=O)C(OC)=CC1=O)c1ccccc1 (stereo not given),56.2 µM (active)
18,CN(C)C(=O)c1ccc(-c2cncnc2Nc2ccccc2)cc1,inactive
19,COc1cccc(Cn2c(=O)c(-c3cccs3)nc3cnc(OCc4ccccc4)nc32)c1,inactive
20,CN1CCN(c2ncncc2-c2ccoc2)CC1,inactive
